CF NFkB inh: inhibitors of PAF-induced NF-kB signaling, primary screen, cell-based, GFP fluorescence, uHTS | KKLEB NF-kB-GFP reporter, GFP fluorescence overnight | inhibition, % at 5 µM | hit rate 0.86% among 360,000 | AID 588850, 2011;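 active = at least 50% inhibition at 5 µM, scaled per plate between neutral and stimulator controls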;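 note: PAF is a Pseudomonas aeruginosa culture filtrate used as stimulus; plate controls were PAF-stimulated DMSO wells for no effect and unstimulated DMSO wells for full effect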
HIF-2a inh: HIF-2a reporter inhibitors, primary screen, luminescence, 786-0 RCC cells. 786-0 RCC cells HIF-2a reporter, luciferase luminescence, overnight. inhibition, % at 18.8 µM. hit rate 0.72% among 360,000;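 active = inhibition of the luminescence signal of 40% or more relative to plate controls, in a single-dose primary screen at 18.75 µM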
Shn3 inh set2: reduction of Shn3 3'UTR firefly luciferase signal, primary screen, Schnurri-3 inhibitor project, cell-based, Clone20 osteoblasts, set 2 | Clone20 osteoblast Shn3 3'UTR firefly luciferase, 24 h | inhibition, % at 12.5 µM | hit rate 0.52% among 360,000;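 active = mean inhibition of at least 75% with every replicate also reaching 75%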;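 note: 0% = median of neutral control wells and 100% = pilot-screen positive control compound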
KKLEB cytotox: cytotoxicity in KKLEB CF airway cells, primary screen, cytotoxicity control for CF NF-kB inhibitor project, cell-based, uHTS, fluorescence assay plates | AID 602141, 2011 | activity change (cytotoxicity), % at 5 µM | hit rate 0.36% among 360,000 | KKLEB CF airway cells viability, ATPlite luminescence, overnight; active compounds read low; cells stimulated with P. aeruginosa culture filtrate;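 active = corrected activity change at or below -50% at 5 µM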
Peg3 prom inh: Peg3 promoter-driven luciferase inhibitors, primary screen, cell-based, HeLa, luciferase luminescence; inhibition, % at 20 µM; hit rate 1.7% among 360,000; AID 588405, 2011; HeLa PEG-Prom luciferase reporter, overnight;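 active = inhibition of at least 50% at 20 µM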
TRPM1 prom inh: inhibitors of MITF-dependent TRPM1 promoter reporter, primary screen, cell-based, SK-MEL-5, single point, luciferase. inhibition, % at 12.5 µM. hit rate 0.83% among 330,000. AID 488899, 2010. SK-MEL-5 TRPM1 promoter luciferase, 24 h;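 active = mean inhibition across replicates of 60% or more, whatever share of single replicates reaches that level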
Mdm2 MdmX conf: retested Mdm2-MdmX interaction blockers, confirmation, cell-based, luminescence, single concentration, set 2; shares compounds with HIF-2a inh; SaOS-2 split-luciferase Mdm2/MdmX complementation; inhibition, % at 8 µM; hit rate 99% among 740; AID 504601, 2011;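 active = mean inhibition of the luminescence signal across two replicates at or above 26 percent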
Target sequence (O15151 whole entry, looked up): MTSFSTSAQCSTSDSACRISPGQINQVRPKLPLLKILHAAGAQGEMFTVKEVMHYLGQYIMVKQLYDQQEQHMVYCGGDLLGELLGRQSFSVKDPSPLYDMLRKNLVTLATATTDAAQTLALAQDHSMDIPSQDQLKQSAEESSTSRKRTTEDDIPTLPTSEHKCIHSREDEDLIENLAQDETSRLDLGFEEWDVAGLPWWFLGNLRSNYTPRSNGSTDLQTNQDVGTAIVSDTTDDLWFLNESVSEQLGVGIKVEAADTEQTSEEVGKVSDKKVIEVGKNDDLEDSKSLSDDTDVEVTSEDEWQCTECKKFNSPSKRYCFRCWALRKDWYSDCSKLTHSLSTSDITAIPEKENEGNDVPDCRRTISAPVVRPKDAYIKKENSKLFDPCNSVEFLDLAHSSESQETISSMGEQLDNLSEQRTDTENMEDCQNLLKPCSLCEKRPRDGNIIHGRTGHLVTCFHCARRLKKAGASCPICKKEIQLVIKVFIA
Target sequence (Q00987 whole entry, looked up): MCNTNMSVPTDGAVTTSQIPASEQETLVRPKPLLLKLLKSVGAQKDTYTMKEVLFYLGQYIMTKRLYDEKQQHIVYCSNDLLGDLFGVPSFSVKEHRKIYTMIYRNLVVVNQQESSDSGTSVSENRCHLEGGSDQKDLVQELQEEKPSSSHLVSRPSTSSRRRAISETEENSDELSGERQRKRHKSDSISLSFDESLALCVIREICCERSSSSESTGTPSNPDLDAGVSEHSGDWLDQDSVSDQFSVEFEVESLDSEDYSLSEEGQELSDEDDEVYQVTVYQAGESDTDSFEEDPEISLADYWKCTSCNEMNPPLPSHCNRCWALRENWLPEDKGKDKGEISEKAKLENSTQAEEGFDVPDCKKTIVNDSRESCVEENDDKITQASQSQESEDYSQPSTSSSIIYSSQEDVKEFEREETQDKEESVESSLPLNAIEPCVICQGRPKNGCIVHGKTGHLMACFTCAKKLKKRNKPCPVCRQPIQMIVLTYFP
HIF-2a conf: HIF-2a reporter inhibitor retest, confirmation, luminescence, 786-0 RCC cells; hit rate 56% among 1,800; shares compounds with HIF-2a inh; inhibition, % at 18.8 µM; HIF-2a luciferase reporter luminescence, overnight;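 active = mean inhibition across four replicates of at least 40 percent at the single tested concentration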
HIF-1a cs: HIF-1a luciferase reporter signal reduction – MiaPaCa-2 cells, single concentration, counter-screen for HIF-2a inhibitor project, confirmation | shares compounds with HIF-2a inh | MiaPaCa-2 HIF-1a luciferase reporter, desferoxamine, overnight | inhibition, % at 18.8 µM | hit rate 72% among 1,800 | AID 651589, 2012;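 active = mean inhibition of the reporter signal across four replicates at the single tested dose of 50% or more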
The depositor's hits bear a star. Hits are enriched below; roughly 2.8% of the tested compounds scored in any of these assays.

For COc1cc(OC)c(C(=O)OCC(=O)Nc2ccccc2Cl)cc1OC the results were CF NFkB inh -16, HIF-2a inh 13, Shn3 inh set2 1, KKLEB cytotox 2, Peg3 prom inh 1 and TRPM1 prom inh 8.
Screening Cn1cnc([N+](=O)[O-])c1S(=O)(=O)Oc1cccc2ccccc12 returned CF NFkB inh 86*, HIF-2a inh 83*, Shn3 inh set2 97*, KKLEB cytotox -79*, Peg3 prom inh 105*, TRPM1 prom inh 93*, HIF-2a conf 31 and HIF-1a cs 66*.
COc1cc(C2C3=C(CC(C)(C)CC3=O)Nc3ccccc3N2C(C)=O)cc(OC)c1OC (stereo not given) was read as CF NFkB inh 5, HIF-2a inh 8, Shn3 inh set2 4, KKLEB cytotox -5, Peg3 prom inh 2 and TRPM1 prom inh 3.
`Cc1cc(C)n(-c2nc(NCC(C)O)c3c4c(sc3n2)COC(C)(C)C4)n1` (stereo not given) gave CF NFkB inh -4, HIF-2a inh -57, Shn3 inh set2 10, KKLEB cytotox -6, Peg3 prom inh -22 and TRPM1 prom inh -16.
`COc1cccc(-c2cccc(NC(=O)C3CCN(Cc4cccc(C)n4)CC3)c2)c1` gave CF NFkB inh 3, HIF-2a inh 6, Shn3 inh set2 8, KKLEB cytotox -10, Peg3 prom inh 13 and TRPM1 prom inh 5.
Screening O=[N+]([O-])c1cccnc1S(=O)(=O)c1ccccc1 returned CF NFkB inh 82*, HIF-2a inh 55*, Shn3 inh set2 98*, KKLEB cytotox -68*, Peg3 prom inh 82*, TRPM1 prom inh 23, Mdm2 MdmX conf 102*, HIF-2a conf 20 and HIF-1a cs -1.
CC1CCCN(CC(=O)Nc2cc(S(=O)(=O)N3CCOCC3)ccc2N2CCCC2)C1 (stereo not given) was read as CF NFkB inh 6, HIF-2a inh 18, Shn3 inh set2 -3, KKLEB cytotox -3, Peg3 prom inh 4 and TRPM1 prom inh 8.
Screening COC(=O)c1ccc(COc2ccccc2/C=C(\C#N)C(=O)Nc2ccc(C)cc2C)cc1 returned CF NFkB inh 27, HIF-2a inh 3, Shn3 inh set2 -15, KKLEB cytotox -26, Peg3 prom inh -23 and TRPM1 prom inh -19.
For CN1CC2=Cc3ccccc3OC23Oc2ccccc2C=C3C1 the results were CF NFkB inh -1, HIF-2a inh 92*, Shn3 inh set2 19, KKLEB cytotox -4, Peg3 prom inh 69*, TRPM1 prom inh 17, HIF-2a conf 20 and HIF-1a cs 79*.
[O-]/C(=C(\C(=S)Nc1cccc2ccccc12)[n+]1ccccc1)c1ccc2c(c1)OCCO2 was read as CF NFkB inh -5, HIF-2a inh 70*, Shn3 inh set2 31, KKLEB cytotox 12, Peg3 prom inh 22, TRPM1 prom inh 17, HIF-2a conf -40 and HIF-1a cs 34.
`Cn1nnnc1Sc1ncnc2scc(Br)c12` gave CF NFkB inh 78*, HIF-2a inh 96*, Shn3 inh set2 97*, KKLEB cytotox -42, Peg3 prom inh 104*, TRPM1 prom inh -17, HIF-2a conf 65* and HIF-1a cs 105*.
For COc1cc(OC)nc(Nc2nc(C(N)Cc3ccccc3)cs2)n1 (stereo not given) the results were CF NFkB inh -8, HIF-2a inh -6, Shn3 inh set2 2, KKLEB cytotox -1 and Peg3 prom inh 45.
Screening O=[N+]([O-])c1ccc(Sc2nc3ccccc3o2)c([N+](=O)[O-])c1 returned CF NFkB inh 68*, HIF-2a inh 92*, Shn3 inh set2 98*, KKLEB cytotox -42, Peg3 prom inh 97*, TRPM1 prom inh 87*, HIF-2a conf 74* and HIF-1a cs 106*.
`Cc1ccc(C2=[N+]([O-])C3(CCCCC3=O)N(O)C2(C)C)cc1` (stereo not given) gave CF NFkB inh 7, HIF-2a inh 44*, Shn3 inh set2 -8, KKLEB cytotox -11, Peg3 prom inh 3, TRPM1 prom inh 7, HIF-2a conf 21 and HIF-1a cs 15.
For Oc1ccc(N=Nc2ccc3c(c2)OCCO3)c2cccnc12 the results were CF NFkB inh -3, HIF-2a inh 26, Shn3 inh set2 93*, KKLEB cytotox -3, Peg3 prom inh -6, TRPM1 prom inh 65* and Mdm2 MdmX conf 89*.
`O=C(NCc1ccccc1)c1nccnc1CO` gave CF NFkB inh 2, HIF-2a inh 16, Shn3 inh set2 -10, KKLEB cytotox 7, Peg3 prom inh 9 and TRPM1 prom inh 1.
Cc1ccc(CN2CCC(C(=O)Nc3cccc(-c4cccc(F)c4)c3)CC2)o1 was read as CF NFkB inh -3, HIF-2a inh 15, Shn3 inh set2 15, KKLEB cytotox 7, Peg3 prom inh 12 and TRPM1 prom inh -1.
For CCOC(=O)c1nnc(-c2ccccc2)nc1Sc1ccccc1Cl the results were CF NFkB inh 31, HIF-2a inh 63*, Shn3 inh set2 -3, KKLEB cytotox -6, Peg3 prom inh 51*, TRPM1 prom inh 15, HIF-2a conf 11 and HIF-1a cs 92*.
`O=C(Nc1ccc(NC(=O)c2ccco2)cc1)c1ccc2c(c1)OCCO2` gave CF NFkB inh 10, HIF-2a inh 46*, Shn3 inh set2 8, KKLEB cytotox 11, Peg3 prom inh -37, TRPM1 prom inh 19, HIF-2a conf 69* and HIF-1a cs 11.
For CC(O)CC(=O)OC[C@]12CC[C@H]3[C@@](C)(CC[C@H]4C(C)(C)CCC[C@]34C)[C@@H]1CC(C1=CC(=O)OC1O)O2 (stereo not given in full) the results were CF NFkB inh 104*, HIF-2a inh 93*, Shn3 inh set2 93*, KKLEB cytotox -88*, Peg3 prom inh 99*, HIF-2a conf 96* and HIF-1a cs 107*.
Cc1nn(C)cc1S(=O)(=O)Nc1ccc2c(c1)OCCO2 was read as CF NFkB inh -15, HIF-2a inh 41*, Shn3 inh set2 18, KKLEB cytotox 4, Peg3 prom inh 22, TRPM1 prom inh -10, HIF-2a conf 45* and HIF-1a cs 56*.

Screening results: PubChem, several laboratories
